Data published in PubChem BioAssay (Tox21).
Records with an inconclusive call do not appear. A call without a number means that no potency is given here. A number with no mark means an inactive call. Active and inactive are the calls of the source. Calls come from the whole dose curve.

Target: Beta-2 adrenergic receptor (Homo sapiens) (UniProt P07550)
Experiment: Adrenergic beta2 receptor (ADRB2) small molecule agonists, cell-based qHTS assay (AID 1963593);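 note: CHO cells stably overexpressing human ADRB2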
How it was run: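 CHO cells stably over-expressing ADRB2 were plated overnight at 37C, then dosed with compounds plus a stimulation mix containing 100uM IBMX and 25uM Ro-20-1724 for 0.5hr at room temperature. cAMP was measured by HTRF competition, 1hr.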

Beta-2 adrenergic receptor (Homo sapiens), sequence (P07550 whole entry, looked up): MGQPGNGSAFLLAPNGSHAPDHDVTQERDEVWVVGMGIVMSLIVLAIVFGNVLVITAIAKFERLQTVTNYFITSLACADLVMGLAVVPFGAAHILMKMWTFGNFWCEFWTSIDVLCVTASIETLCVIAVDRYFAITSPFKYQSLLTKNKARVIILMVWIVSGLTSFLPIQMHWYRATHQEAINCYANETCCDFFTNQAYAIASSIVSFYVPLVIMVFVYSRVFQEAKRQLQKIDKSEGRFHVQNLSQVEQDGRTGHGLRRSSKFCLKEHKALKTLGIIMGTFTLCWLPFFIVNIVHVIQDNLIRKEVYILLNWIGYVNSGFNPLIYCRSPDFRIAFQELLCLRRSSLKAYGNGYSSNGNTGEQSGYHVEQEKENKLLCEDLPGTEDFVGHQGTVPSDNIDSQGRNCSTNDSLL

Compound: CCC(=O)C(CCN(C)C)(c1ccccc1)c1ccccc1
- Potency: inactive

Compound: CCN(CCO)CCn1c(Cc2ccccc2)nc2c1c(=O)n(C)c(=O)n2C
- Potency: inactive

Compound: CCOC(=O)c1ncn2c1CN(C)C(=O)c1c(I)cccc1-2
- Potency: inactive

Compound: COC(=O)N(C(=O)N1CO[C@@]2(C(=O)OC)Cc3cc(Cl)ccc3C2=N1)c1ccc(OC(F)(F)F)cc1
- Potency: inactive

Compound: O=C(NC(=O)c1c(F)cccc1F)Nc1cc(Cl)c(F)c(Cl)c1F
- Potency: inactive

Compound: CN/C(=N\[N+](=O)[O-])NCc1cnc(Cl)s1
- Potency: inactive

Compound: CCCCS(=O)(=O)Cl
- Potency: inactive

Compound: CCC(OC(C)=O)C(CC(C)NC)(c1ccccc1)c1ccccc1 (stereo unspecified)
- Potency: inactive

Compound: COC(=O)C(c1ccccc1)C1CCCCN1 (stereo unspecified)
- Potency: inactive

Compound: CCCCCCCCCCCCCN1CC(C)OC(C)C1 (stereo unspecified)
- Potency: inactive

Compound: COC1CC(=C(c2cccs2)c2cccs2)C[N+](C)(C)C1 (stereo unspecified)
- Potency: inactive

Compound: C[C@]12CC[C@H]3[C@@H](CCC4=CC(=O)CC[C@@]43C)[C@@H]1CC[C@@H]2C(=O)O
- Potency: inactive

Compound: Cc1c([N+](=O)[O-])cc2c(c1[N+](=O)[O-])C(C)(C)CC2(C)C
- Potency: inactive

Compound: COc1cc(Cl)c(OC)cc1Cl
- Potency: inactive

Compound: II
- Potency: inactive

Compound: CCCC[N+]1(C)[C@@H]2CC(OC(=O)[C@H](CO)c3ccccc3)C[C@H]1[C@@H]1O[C@@H]12 (stereo partly specified)
- Potency: inactive

Compound: CCOC(=O)OC1=C(c2cc(C)ccc2C)C(=O)NC12CCC(OC)CC2 (stereo unspecified)
- Potency: inactive

Compound: C=CCC1([C@H](C)CCC)C(=O)NC(=O)NC1=O
- Potency: inactive

Compound: CCCCCCCCP(=O)(O)O
- Potency: inactive

Compound: N#CCCl
- Potency: inactive

Compound: CCN(CC)C(=O)Cl
- Potency: inactive

Compound: CCCSC(=O)N(CCC)CCC
- Potency: inactive

Compound: O=S1(=O)OCCO1
- Potency: inactive

Compound: CCCN1CCC[C@@H]2Cc3[nH]ncc3C[C@H]21
- Potency: inactive

Compound: CC(C)=CCOc1c2occc2cc2ccc(=O)oc12
- Potency: inactive

Compound: O=C(Cl)c1ccc(Cl)cc1
- Potency: inactive

Compound: ClCc1cccc(Cl)c1
- Potency: inactive

Compound: COc1cc(C=O)cc2c1[C@H](COC(N)=O)[C@]1(OC(C)=O)ON2C[C@H]2[C@@H]1N2C(C)=O
- Potency: inactive

Compound: ClC(Cl)=C(Cl)Cl
- Potency: inactive

Compound: CO/C=C(/C(=O)OC)c1ccccc1COc1cccc(C(F)(F)F)n1
- Potency: inactive

Compound: CC1NCCOC1c1ccccc1 (stereo unspecified)
- Potency: inactive

Compound: CSSC
- Potency: inactive

Compound: CC1=C(C(=O)O)N2C(=O)[C@@H](N)[C@H]2SC1
- activation: 0.75% [at 19 µM]

Compound: CCC1(c2ccccc2)C(=O)N=C(O)NC1=O (stereo unspecified)
- Potency: inactive

Compound: CC(=O)CN(CC(C)=O)N=O
- Potency: inactive

Compound: COC(=O)C(C)Oc1ccc(Oc2ccc(Cl)cc2Cl)cc1 (stereo unspecified)
- Potency: inactive

Compound: Oc1ccccc1Br
- Potency: inactive

Compound: O=C(NC(=O)c1c(F)cccc1F)Nc1ccc(Oc2ccc(C(F)(F)F)cc2Cl)cc1F
- Potency: inactive

Compound: C#CC(O)(C=CCl)CC (stereo unspecified)
- Potency: inactive

Compound: CC(C)[N+](=O)[O-]
- Potency: inactive

Compound: CCCCCCCCCC(=O)O[C@H]1CC[C@H]2[C@@H]3CCC4=CC(=O)CC[C@@H]4[C@H]3CC[C@]12C
- Potency: inactive

Compound: CC(C)(C)c1ccc(CSc2cnn(C(C)(C)C)c(=O)c2Cl)cc1
- Potency: inactive

Compound: CC[C@]1(O)CC[C@H]2[C@@H]3CCC4=CCCC[C@@H]4[C@H]3CC[C@@]21C
- Potency: inactive

Compound: CCCCCCCCCCCCCCCCCCn1cc[n+](C)c1
- Potency: inactive

Compound: COc1cccc([C@@]2(O)CCCC[C@@H]2CN(C)C)c1
- Potency: inactive

Compound: O=C(NC(=O)c1cc(F)c(F)cc1Cl)Nc1cc(F)ccc1N1CCC(C(=O)O)CC1
- Potency: inactive
